From PubChem BioAssay come the findings set out here.

The nature of test [1]: HepG2 liver cancer cell viability effects, profiling panel, resazurin fluorescence, 24 h, PK04 Diversity Set (AID 1172). Note: test concentration not given here. The note with it: higher = more signal. In general terms: Resazurin is reduced to fluorescent resorufin, in cell work by metabolically active cells.
Test [2] can be described thus: basal S. cerevisiae growth modulation, no modifier, primary screen, OD600, strain BY4716, 24 h, basal condition (AID 1173). The conditions noted are these: OD600, 24 h, higher = more signal, called active from +8 up or from −8 down.
Test [3] can be described thus: MM1S myeloma cell viability, profiling panel, resazurin fluorescence, basal, 24 h, PK04 Diversity Set (AID 1174).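 Note: MM1S multiple myeloma cell line; test concentration not given here.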 The note with it: higher = more signal, called active from +8 up or from −8 down.
In test [4] the target is Dihydroorotate dehydrogenase (quinone), mitochondrial (Plasmodium falciparum (isolate 3D7)) (UniProt Q08210). The test is described as follows: PfDHODH enzyme inhibitors, primary screen, biochemical, C-terminal His tag, absorbance 600 nm (AID 1175).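 Note: recombinant parasite enzyme with a five histidine tag at its C terminus; test concentration not given here.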 The note with it: DCIP absorbance 600 nm, higher = more signal, called active from +8 up or from −8 down.
Sequence of Dihydroorotate dehydrogenase (quinone), mitochondrial (Plasmodium falciparum (isolate 3D7)) (Q08210 whole entry, looked up): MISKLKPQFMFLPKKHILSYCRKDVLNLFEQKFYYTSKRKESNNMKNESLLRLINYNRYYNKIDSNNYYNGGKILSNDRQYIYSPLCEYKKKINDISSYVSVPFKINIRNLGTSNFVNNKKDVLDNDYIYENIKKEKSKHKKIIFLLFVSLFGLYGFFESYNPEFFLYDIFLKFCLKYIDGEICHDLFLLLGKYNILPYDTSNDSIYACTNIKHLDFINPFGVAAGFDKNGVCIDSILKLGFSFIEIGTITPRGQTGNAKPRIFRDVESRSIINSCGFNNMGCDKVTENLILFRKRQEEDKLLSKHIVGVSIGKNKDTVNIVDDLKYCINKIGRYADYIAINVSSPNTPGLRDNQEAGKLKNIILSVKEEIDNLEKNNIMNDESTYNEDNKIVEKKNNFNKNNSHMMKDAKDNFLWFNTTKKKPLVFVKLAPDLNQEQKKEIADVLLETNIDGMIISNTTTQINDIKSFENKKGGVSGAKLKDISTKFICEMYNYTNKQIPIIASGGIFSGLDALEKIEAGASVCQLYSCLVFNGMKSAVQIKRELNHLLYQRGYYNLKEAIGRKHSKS
Test [5] in a line: P. aeruginosa biofilm formation inhibitors, primary screen, strain PAO1, LB-PBS medium, absorbance 600 nm (AID 1176). Note: test concentration not given here. The conditions noted are these: P. aeruginosa PAO1 growth/biofilm, A600, 12 h; higher = more signal.
Test [6] is described as follows: S. cerevisiae RM11-1a growth modifiers, primary screen, strain RM11-1a, OD600, basal, 24 h (AID 1177).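 Note: cultures grown under basal conditions with no added stressor; test concentration not given here.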 The note with it: OD600, 24 h, higher = more signal, called active from +8 up or from −8 down.
Test [7] in a line: E. coli acrAB mutant growth effects, primary screen, E. coli filamentation inducers, strain DRC39, OD650, 24 h (AID 1178).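 Note: growth measured as culture turbidity by optical density at 650 nm; test concentration not given here.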 The conditions noted are these: higher = more signal, called active from +8 up or from −8 down.
Test [8] in a line: E. coli acrAB mutant growth effects, primary screen, E. coli filamentation inducers, strain DRC39, OD650, 48 h (AID 1179).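 Note: screen aims at cell division blockers that make cells filament.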 The conditions noted are these: E. coli DRC39 delta-acrAB growth, higher = more signal, called active from +8 up or from −8 down.
Test [9] can be described thus: RPMI8226 myeloma cell viability, profiling panel, resazurin fluorescence, basal, 24 h, PK04 Diversity Set (AID 1180).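 Note: RPMI8826 multiple myeloma cell line at 5000 cells per well; test concentration not given here.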 The conditions noted are these: higher = more signal.
The target in test [10] is E3 ubiquitin-protein ligase XIAP (Homo sapiens) (UniProt P98170). The test is described as follows: XIAP binders, primary screen, biophysical, small-molecule microarray, fluorescence 635 nm (AID 1181).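 Note: score merges 667 nm emission and signal to noise over triplicate slides.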 The conditions noted are these: small-molecule microarray binding, higher = more signal.
Sequence of E3 ubiquitin-protein ligase XIAP (Homo sapiens) (P98170 whole entry, looked up): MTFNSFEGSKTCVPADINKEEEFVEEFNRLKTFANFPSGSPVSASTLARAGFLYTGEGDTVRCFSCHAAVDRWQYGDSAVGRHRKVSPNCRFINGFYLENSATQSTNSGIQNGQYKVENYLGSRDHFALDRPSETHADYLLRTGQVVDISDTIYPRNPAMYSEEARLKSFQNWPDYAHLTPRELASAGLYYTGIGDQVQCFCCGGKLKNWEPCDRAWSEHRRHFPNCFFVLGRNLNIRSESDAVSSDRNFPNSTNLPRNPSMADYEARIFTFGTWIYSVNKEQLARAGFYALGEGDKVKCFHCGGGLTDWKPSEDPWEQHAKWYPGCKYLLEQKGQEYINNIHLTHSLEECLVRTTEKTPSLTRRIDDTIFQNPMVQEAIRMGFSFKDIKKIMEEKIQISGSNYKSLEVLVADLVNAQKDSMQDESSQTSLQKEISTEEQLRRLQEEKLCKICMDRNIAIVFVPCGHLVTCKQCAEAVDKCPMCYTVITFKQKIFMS

SMILES strings stand for the structures. The source made the active and inactive calls. Unless noted, the rule behind the calls is not given here.

For `CC(=O)n1cc(C(O)C2C=CC3C(=O)N(c4ccccc4)C(=O)C3N2Nc2ccc(C#N)cc2)c2ccccc21` (stereo not given), the z-score in [1] was -0.592; in test [2], -2.71 (inactive); in test [3] it was -0.897 (inactive); in [5], 0.956 (inactive); in test [6] it was -0.129 (inactive); in test [7] it was -0.698 (inactive). The values for the z-score in [8] and in [9] were -0.119 (inactive) and -0.189, respectively. Besides, the composite z-score in test [4] is -0.796 (inactive); in test [10], 0.147.
Consider `NC(=O)[C@@]1(CCS(=O)(=O)c2ccccc2)N=C(c2ccc(OCCCO)cc2)O[C@H]1c1ccccc1`, for which the z-score is -0.0687 in [1]; -1.38 (inactive) in test [2]; 0.837 (inactive) in test [3]; -0.73 (inactive) in test [5]; -0.832 (inactive) in test [6]; 0.818 (inactive) in test [7]. Also, the z-score was 0.565 (inactive) in test [8] and 0.429 in test [9]. Besides, the values for the composite z-score in [4] and in test [10] were -0.319 (inactive) and 0.0097, respectively.
For `O=C1O[C@@H](c2ccccc2)[C@@H](c2ccccc2)N2[C@@H](c3ccc(O)cc3)[C@]3(C(=O)Nc4ccc(C#CCCO)cc43)[C@@H](C(=O)O)[C@H]12`, the z-score was 0.259 in test [1]; -1.01 (inactive) in [2]; 0.519 (inactive) in test [3]; 0.201 (inactive) in test [5]; -0.261 (inactive) in test [6]; 0.151 (inactive) in test [7]. Also, the results for the z-score in [8] and in test [9] were 0.67 (inactive) and 0.545, respectively. The composite z-score in [4] was -2.07 (inactive); in [10], 0.511.
For `CC1CC/C=C\[C@H]2OC34C=CCN(c5ccc6ccccc6c5)C(=O)[C@H]3N(CCCCCO)C(=O)[C@@H]4C2C(=O)O1` (stereo not given in full), the z-score in test [1] was -0.304; in [2], -0.317 (inactive); in test [3] it was -0.634 (inactive); in [5], -0.484 (inactive); in test [6], -0.122 (inactive); in [7] it was 0.11 (inactive). In addition, the z-score was 0.312 (inactive) in [8] and -0.0986 in [9]. In addition, the results for the composite z-score in test [4] and in test [10] were -0.164 (inactive) and -0.471, respectively.
As for `CC(C)NC(=O)[C@@]1(c2ccc([N+](=O)[O-])cc2)CC(=O)N(C(C)C)[C@@H]1c1ccc(CO)cc1`, the z-score in test [1] was -0.864; in test [2], 0.347 (inactive); in test [3], -0.972 (inactive); in test [5] it was 1.13 (inactive); in [6], -1.58 (inactive); in [7] it was 0.423 (inactive). For the same compound, the results for the z-score in test [8] and in test [9] were 1.17 (inactive) and -0.792, respectively. The values for the composite z-score in test [4] and in test [10] were -1.53 (inactive) and -0.369, respectively.
`NC(=O)NCC#Cc1ccc2c(c1)[C@]1(C(=O)N2)[C@H](c2ccc(O)cc2)N2[C@H](c3ccccc3)[C@H](c3ccccc3)OC(=O)[C@H]2[C@@H]1C(=O)N1CCN(c2ncccn2)CC1`: the z-score in test [1] is -0.271; in test [2], 0.244 (inactive); in test [3], 0.965 (inactive); in test [5], 1.18 (inactive); in test [6], 0.517 (inactive); in test [7], 0.247 (inactive). Also, the z-score in [8] was 0.0093 (inactive); in test [9], 1.24. In addition, the composite z-score was -0.154 (inactive) in [4] and -0.0004 in test [10].
With `CCCCC(=O)N(Cc1ccccc1F)[C@@H]1CC(C(=O)NCCO)=C[C@H](Oc2c(I)cc(CO)cc2OC)[C@H]1O`, the z-score in test [1] was -0.796; in test [2], -2.51 (inactive); in test [3] it was -0.137 (inactive); in test [5] it was -0.447 (inactive); in test [6], 1.65 (inactive); in [7], 0.754 (inactive). In addition, the z-score in test [8] is 0.266 (inactive); in test [9], -0.0533. In addition, the figures for the composite z-score in test [4] and in test [10] were -1.63 (inactive) and 0.344, respectively.
Regarding `O=C1OCCC/C=C\[C@H]2OC34C=CCN(CCN5CCOCC5)C(=O)[C@H]3N(CCO)C(=O)[C@@H]4C12` (stereo not given in full), the z-score in test [1] was -0.881; in test [2], 0.0436 (inactive); in test [3], -0.562 (inactive); in test [5] it was -0.317 (inactive); in test [6], 1.05 (inactive); in test [7], -1.12 (inactive). For the same compound, the z-score in test [8] is -1.09 (inactive); in test [9], -0.654. The composite z-score in [4] was 0.71 (inactive); in [10], 0.685.
For `CCCNC(=O)[C@@]1(C)c2ccccc2C(=O)N(Cc2ccc(OC(F)(F)F)cc2)[C@H]1c1ccc(CO)cc1`, the z-score in [1] is -0.0818; in test [2] it was -0.0169 (inactive); in [3], -0.0521 (inactive); in test [5], 0.251 (inactive); in [6], -0.277 (inactive); in test [7], 0.484 (inactive). The z-score in test [8] is 1.28 (inactive); in test [9] it was 0.325. For the same compound, the composite z-score was 0.263 (inactive) in test [4] and -0.0599 in test [10].
Consider `[N-]=[N+]=NCc1ccccc1C[C@]1(C(N)=O)N=C(c2ccc(OCCCO)cc2)O[C@H]1c1ccccc1N=[N+]=[N-]`, for which the z-score in test [1] is 0.776; in test [2], 0.603 (inactive); in test [3], -1.2 (inactive); in test [5] it was 1.54 (inactive); in test [6] it was 2.09 (inactive); in test [7] it was 0.616 (inactive). The z-score was 0.116 (inactive) in test [8] and -1.24 in test [9]. For the same compound, the composite z-score in [4] was 1.56 (inactive); in test [10] it was -0.0444.
Consider `Cc1ccc(F)cc1S(=O)(=O)N[C@@H]1CCN(Cc2ccc(C(F)(F)F)cc2)C1`, for which the z-score in test [1] is -0.29; in [2] it was -10.8 (active); in test [3], -0.529 (inactive); in [5] it was -0.553 (inactive); in [6] it was 0.338 (inactive); in [7] it was 0.0136 (inactive). Also, the values for the z-score in test [8] and in test [9] were -1.2 (inactive) and -0.979, respectively. Also, the composite z-score is -0.315 (inactive) in test [4] and -0.177 in test [10].
On to `COC(=O)c1c2oc(c1C(=O)OC)C(=O)N[C@H](Cc1ccccc1)Cn1nncc1C1(CCCCC1)NC(=O)N[C@H](CO)CC2`, for which the z-score is 1.09 in [1]; 0.916 (inactive) in [2]; 2.4 (inactive) in test [3]; 1.27 (inactive) in test [5]; 0.416 (inactive) in test [6]; 0.157 (inactive) in test [7]. The z-score in test [8] was 0.402 (inactive); in test [9] it was 2.19. For the same compound, the results for the composite z-score in test [4] and in test [10] were 0.112 (inactive) and 0.0859, respectively.
Consider `CC(C)N1C(=O)c2ccccc2[C@](C)(C(=O)NCCCN(C)C)[C@@H]1c1ccc(CO)cc1`, for which the z-score was 0.257 in test [1]; -0.919 (inactive) in test [2]; 0.627 (inactive) in test [3]; -0.522 (inactive) in test [5]; -0.283 (inactive) in test [6]; 0.0957 (inactive) in test [7]. In addition, the z-score was -0.429 (inactive) in [8] and 0.842 in [9]. Also, the composite z-score in [4] is 0.0044 (inactive); in test [10], 0.0871.
